# Publication PMC7862700, “An all-to-all approach to the identification of sequence-specific readers for epigenetic DNA modifications on cytosine”
# How the values were obtained:
# Assay in all cases: DAPPL (digital affinity profiling via proximity ligation, sequencing); 10 mM Tris-HCl pH 7.5, 50 mM NaCl, 1 mM DTT, 4% glycerol, room temperature, 30 min; GST-TFs on glutathione beads, 16-mer random dsDNA library, 0.1% formaldehyde crosslink after washing; high values mean tight binding
# [1] = biological target: T1, FEV (Homo sapiens, UniProt Q99581 1-238); conditions: protein: recombinant; tags: N-terminal GST; dsDNA, one strand shown
# T1 sequence: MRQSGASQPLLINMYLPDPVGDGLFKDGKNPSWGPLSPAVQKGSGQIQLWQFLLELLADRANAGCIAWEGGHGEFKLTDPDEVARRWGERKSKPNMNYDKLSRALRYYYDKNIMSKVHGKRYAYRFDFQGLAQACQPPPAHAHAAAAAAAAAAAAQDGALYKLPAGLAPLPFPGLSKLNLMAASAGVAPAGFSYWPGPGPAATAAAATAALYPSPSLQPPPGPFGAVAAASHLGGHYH
# Summary of the method: (§1)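 A tag-only sample was pooled with DNA-barcoded human transcription factors that had been expressed in yeast as GST fusions and captured on glutathione beads. The pools were incubated for 30 min at room temperature with 200 nmole of a random double-stranded 16-mer DNA library in Tris/NaCl/DTT/glycerol buffer, then washed, crosslinked with 0.1% formaldehyde, proximity-ligated (BsaI/T4 ligase, 1 h, 37 °C), PCR-amplified and sequenced on an Illumina NextSeq500. Binding signal is each hexamer's read frequency for a factor divided by its frequency for the tag-only sample.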
# [2] = biological target: ETV5 (Homo sapiens, UniProt P41161 1-510); conditions: protein: recombinant; tags: N-terminal GST; dsDNA, one strand shown
# ETV5, sequence (P41161 whole entry): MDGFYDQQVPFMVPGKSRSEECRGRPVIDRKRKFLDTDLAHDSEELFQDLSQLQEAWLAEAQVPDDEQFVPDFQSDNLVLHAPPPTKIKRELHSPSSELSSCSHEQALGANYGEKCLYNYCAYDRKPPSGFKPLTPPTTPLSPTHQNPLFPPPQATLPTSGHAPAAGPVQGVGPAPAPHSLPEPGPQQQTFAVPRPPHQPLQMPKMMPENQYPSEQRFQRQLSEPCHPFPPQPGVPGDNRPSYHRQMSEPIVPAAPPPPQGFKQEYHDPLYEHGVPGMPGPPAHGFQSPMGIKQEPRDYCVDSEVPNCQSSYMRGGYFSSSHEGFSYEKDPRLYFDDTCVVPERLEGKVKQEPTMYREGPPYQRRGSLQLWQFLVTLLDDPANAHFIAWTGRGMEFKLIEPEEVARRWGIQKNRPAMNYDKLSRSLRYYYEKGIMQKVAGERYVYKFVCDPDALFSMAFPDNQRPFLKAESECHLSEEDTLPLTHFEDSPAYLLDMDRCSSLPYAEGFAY
# Summary of the method: as §1
# [3] = biological target: HSF1 (Homo sapiens, UniProt Q00613 1-529); conditions: protein: recombinant; tags: N-terminal GST; chain copies: 3; dsDNA, one strand shown
# HSF1, sequence (Q00613 whole entry): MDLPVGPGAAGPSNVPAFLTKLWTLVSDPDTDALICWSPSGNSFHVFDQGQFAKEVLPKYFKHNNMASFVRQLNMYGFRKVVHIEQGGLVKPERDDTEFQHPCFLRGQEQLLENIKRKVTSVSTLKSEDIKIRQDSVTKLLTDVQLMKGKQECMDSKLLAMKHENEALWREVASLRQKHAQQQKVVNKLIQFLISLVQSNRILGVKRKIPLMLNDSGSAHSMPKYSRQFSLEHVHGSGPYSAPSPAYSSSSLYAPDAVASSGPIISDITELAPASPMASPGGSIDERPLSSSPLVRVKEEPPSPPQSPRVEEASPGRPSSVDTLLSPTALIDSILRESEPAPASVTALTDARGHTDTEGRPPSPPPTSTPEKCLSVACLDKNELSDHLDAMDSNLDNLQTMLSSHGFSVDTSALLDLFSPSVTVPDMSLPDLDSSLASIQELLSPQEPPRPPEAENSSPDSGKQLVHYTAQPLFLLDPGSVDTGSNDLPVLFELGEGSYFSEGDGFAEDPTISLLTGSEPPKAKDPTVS
# Summary of the method: as §1
# [4] = biological target: T2, SPIC (Homo sapiens, UniProt Q8N5J4 1-248); conditions: protein: recombinant; tags: N-terminal GST; dsDNA, one strand shown
# T2 sequence: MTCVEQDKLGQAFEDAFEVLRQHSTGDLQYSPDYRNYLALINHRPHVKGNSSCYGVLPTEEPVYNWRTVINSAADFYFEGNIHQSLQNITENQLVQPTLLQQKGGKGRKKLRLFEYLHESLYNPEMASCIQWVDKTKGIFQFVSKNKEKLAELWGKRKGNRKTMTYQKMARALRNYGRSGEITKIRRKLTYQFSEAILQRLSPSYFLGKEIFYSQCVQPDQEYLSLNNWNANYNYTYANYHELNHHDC
# Summary of the method: as §1
# [5] = biological target: ELF4 (Homo sapiens, UniProt Q99607 1-663); conditions: protein: recombinant; tags: N-terminal GST; dsDNA, one strand shown
# ELF4, sequence (Q99607 whole entry): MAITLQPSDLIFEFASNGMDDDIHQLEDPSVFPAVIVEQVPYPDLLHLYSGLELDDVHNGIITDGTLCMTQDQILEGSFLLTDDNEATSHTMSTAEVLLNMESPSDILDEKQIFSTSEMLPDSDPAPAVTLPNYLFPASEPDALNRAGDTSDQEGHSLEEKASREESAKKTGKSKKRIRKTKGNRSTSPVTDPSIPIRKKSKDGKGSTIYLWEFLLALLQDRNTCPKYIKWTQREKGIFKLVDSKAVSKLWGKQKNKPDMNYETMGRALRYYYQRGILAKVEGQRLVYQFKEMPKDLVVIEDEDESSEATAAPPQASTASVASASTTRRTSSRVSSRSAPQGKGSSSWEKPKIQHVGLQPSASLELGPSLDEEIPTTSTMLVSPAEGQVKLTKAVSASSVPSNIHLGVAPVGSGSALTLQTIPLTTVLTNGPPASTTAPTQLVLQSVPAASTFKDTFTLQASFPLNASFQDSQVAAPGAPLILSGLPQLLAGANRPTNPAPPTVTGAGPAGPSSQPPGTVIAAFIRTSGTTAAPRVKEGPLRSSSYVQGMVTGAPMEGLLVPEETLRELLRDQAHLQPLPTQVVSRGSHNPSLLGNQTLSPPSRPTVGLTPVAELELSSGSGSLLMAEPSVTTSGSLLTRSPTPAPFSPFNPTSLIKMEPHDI
# Summary of the method: as §1
# [6] = biological target: T3, ELK4 (Homo sapiens, UniProt P28324-2 1-405); conditions: protein: recombinant; tags: N-terminal GST; dsDNA, one strand shown
# T3 sequence: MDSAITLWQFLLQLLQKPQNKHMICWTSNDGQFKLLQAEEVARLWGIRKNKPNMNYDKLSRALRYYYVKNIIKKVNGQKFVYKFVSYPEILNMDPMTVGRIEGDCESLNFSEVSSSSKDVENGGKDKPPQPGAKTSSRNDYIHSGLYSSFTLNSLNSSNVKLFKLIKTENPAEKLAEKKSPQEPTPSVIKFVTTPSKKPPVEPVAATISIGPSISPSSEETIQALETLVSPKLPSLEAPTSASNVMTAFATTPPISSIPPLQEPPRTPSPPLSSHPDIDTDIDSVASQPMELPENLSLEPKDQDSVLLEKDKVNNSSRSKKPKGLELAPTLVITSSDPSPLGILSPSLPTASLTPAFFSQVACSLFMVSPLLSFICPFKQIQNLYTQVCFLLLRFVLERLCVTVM
# Summary of the method: as §1
# [7] = biological target: T4, ETV2 (Homo sapiens, UniProt O00321 1-342); conditions: protein: recombinant; tags: N-terminal GST; dsDNA, one strand shown
# T4 sequence: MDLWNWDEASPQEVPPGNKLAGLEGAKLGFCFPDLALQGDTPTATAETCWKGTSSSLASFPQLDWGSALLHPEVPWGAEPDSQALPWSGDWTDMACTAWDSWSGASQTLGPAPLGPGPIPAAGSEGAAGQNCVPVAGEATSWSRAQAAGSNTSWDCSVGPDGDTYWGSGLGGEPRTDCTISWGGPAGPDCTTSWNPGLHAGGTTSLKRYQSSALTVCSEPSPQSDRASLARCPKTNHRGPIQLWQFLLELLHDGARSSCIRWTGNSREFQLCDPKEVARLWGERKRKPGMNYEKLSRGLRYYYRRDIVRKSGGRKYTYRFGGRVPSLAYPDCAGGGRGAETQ
# Summary of the method: as §1
# [8] = biological target: T5, ELF3 (Homo sapiens, UniProt P78545 1-371); conditions: protein: recombinant; tags: N-terminal GST; dsDNA, one strand shown
# T5 sequence: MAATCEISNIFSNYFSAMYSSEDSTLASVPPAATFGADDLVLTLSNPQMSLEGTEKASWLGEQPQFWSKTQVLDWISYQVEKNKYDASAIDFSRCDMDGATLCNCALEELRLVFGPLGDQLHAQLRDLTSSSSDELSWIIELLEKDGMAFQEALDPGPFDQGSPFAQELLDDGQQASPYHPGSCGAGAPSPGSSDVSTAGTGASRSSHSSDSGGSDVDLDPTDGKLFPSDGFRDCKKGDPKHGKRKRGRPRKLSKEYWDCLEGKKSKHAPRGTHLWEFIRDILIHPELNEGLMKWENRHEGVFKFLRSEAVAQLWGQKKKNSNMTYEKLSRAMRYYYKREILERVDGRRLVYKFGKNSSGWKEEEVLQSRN
# Summary of the method: as §1
# [9] = biological target: CRX (Homo sapiens, UniProt O43186 1-299); conditions: protein: recombinant; tags: N-terminal GST; dsDNA, one strand shown
# CRX, sequence (O43186 whole entry): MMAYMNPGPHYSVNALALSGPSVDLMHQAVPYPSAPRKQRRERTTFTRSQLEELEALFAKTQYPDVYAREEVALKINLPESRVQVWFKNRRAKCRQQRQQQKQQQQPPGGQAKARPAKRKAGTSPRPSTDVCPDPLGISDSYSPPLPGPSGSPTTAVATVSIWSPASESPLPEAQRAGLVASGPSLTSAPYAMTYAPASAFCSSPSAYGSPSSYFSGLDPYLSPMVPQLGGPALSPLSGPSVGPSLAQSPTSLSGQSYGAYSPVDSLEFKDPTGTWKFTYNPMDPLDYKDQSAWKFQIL
# Summary of the method: as §1
# [10] = biological target: ETV1 (Homo sapiens, UniProt P50549 1-477); conditions: protein: recombinant; tags: N-terminal GST; dsDNA, one strand shown
# ETV1, sequence (P50549 whole entry): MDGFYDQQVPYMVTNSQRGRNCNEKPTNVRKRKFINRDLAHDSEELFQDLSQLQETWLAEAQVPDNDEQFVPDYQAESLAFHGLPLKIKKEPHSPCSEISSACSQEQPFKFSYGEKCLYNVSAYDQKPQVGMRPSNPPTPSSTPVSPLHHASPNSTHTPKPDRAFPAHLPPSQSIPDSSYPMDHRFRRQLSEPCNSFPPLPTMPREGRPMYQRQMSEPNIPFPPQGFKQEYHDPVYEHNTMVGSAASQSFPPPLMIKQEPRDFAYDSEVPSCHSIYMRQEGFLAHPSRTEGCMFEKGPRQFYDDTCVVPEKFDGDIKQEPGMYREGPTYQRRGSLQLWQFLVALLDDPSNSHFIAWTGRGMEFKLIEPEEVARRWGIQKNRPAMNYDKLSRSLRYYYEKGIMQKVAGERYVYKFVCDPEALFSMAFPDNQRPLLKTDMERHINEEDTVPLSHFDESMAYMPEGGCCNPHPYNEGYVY
# Summary of the method: as §1
# [11] = biological target: T6, ERF (Homo sapiens, UniProt P50548 1-548); conditions: protein: recombinant; tags: N-terminal GST; dsDNA, one strand shown
# T6 sequence: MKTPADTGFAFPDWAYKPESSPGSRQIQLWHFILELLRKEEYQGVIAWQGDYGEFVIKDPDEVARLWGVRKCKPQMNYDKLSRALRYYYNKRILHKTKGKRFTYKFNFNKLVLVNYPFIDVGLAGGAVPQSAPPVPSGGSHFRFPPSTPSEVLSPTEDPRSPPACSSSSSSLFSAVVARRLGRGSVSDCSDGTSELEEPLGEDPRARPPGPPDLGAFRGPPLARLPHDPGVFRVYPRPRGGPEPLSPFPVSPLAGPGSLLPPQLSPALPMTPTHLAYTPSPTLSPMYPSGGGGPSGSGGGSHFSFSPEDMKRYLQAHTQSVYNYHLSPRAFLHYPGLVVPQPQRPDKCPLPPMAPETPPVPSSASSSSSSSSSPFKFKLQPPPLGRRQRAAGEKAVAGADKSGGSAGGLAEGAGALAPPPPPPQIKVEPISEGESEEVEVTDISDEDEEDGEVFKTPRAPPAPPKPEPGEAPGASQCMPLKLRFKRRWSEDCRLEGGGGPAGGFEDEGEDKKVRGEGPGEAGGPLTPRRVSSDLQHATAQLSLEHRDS
# Summary of the method: as §1
# [12] = biological target: T7, ETV3L (Homo sapiens, UniProt Q6ZN32 1-361); conditions: protein: recombinant; tags: N-terminal GST; dsDNA, one strand shown
# T7 sequence: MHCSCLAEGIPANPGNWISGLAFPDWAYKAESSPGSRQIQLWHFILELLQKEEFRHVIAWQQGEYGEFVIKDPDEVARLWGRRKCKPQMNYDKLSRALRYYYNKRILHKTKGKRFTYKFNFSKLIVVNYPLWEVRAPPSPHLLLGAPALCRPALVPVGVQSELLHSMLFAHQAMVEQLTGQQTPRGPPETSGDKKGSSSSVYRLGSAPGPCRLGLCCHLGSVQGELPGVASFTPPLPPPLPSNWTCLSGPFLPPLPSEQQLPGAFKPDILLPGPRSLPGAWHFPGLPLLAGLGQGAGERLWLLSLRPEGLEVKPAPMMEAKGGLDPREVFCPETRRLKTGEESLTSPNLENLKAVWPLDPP
# Summary of the method: as §1
# [13] = biological target: T8, ETS2 (Homo sapiens, UniProt P15036 1-469); conditions: protein: recombinant; tags: N-terminal GST; dsDNA, one strand shown
# T8 sequence: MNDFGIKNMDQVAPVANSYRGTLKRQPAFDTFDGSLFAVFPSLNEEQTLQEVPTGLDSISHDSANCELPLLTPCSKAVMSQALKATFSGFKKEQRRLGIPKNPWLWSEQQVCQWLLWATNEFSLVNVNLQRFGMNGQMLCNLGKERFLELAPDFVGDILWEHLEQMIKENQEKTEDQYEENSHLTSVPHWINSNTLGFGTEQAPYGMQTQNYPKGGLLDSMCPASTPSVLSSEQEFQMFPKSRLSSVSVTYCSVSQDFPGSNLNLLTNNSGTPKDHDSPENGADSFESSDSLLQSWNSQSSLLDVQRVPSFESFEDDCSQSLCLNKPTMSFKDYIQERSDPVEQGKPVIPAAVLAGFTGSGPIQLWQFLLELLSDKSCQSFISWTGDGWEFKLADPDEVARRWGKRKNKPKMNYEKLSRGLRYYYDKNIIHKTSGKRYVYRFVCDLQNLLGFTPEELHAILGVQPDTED
# Summary of the method: as §1
# [14] = biological target: T9, SPDEF (Homo sapiens, UniProt O95238 1-335); conditions: protein: recombinant; tags: N-terminal GST; dsDNA, one strand shown
# T9 sequence: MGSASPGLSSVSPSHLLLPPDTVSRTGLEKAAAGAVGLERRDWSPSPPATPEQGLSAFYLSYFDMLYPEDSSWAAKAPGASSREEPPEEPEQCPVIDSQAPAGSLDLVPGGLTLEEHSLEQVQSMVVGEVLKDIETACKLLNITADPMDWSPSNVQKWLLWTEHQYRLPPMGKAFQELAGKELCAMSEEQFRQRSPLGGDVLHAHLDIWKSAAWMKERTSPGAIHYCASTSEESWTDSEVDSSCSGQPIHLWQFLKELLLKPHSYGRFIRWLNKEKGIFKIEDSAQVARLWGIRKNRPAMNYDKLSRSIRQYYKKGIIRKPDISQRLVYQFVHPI
# Summary of the method: as §1
# [15] = biological target: T10, ETV7 (Homo sapiens, UniProt Q9Y603 1-341); conditions: protein: recombinant; tags: N-terminal GST; dsDNA, one strand shown
# T10 sequence: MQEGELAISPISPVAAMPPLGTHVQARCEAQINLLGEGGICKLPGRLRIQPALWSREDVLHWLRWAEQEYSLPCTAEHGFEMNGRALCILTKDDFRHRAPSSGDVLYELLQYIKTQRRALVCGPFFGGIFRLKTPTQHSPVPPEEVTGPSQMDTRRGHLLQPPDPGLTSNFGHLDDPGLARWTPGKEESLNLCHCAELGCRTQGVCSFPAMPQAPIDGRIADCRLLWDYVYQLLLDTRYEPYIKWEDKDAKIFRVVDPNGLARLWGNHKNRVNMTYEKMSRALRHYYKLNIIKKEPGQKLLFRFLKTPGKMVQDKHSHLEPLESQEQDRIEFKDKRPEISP
# Summary of the method: as §1
# [16] = biological target: T11, ELF5 (Homo sapiens, UniProt Q9UKW6-2 1-255); conditions: protein: recombinant; tags: N-terminal GST; dsDNA, one strand shown
# T11 sequence: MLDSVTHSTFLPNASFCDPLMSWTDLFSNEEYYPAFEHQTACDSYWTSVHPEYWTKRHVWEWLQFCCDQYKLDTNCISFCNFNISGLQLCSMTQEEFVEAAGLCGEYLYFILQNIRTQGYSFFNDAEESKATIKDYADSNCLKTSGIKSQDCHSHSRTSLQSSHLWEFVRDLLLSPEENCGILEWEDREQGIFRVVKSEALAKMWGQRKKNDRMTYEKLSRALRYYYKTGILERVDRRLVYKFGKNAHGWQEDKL
# Summary of the method: as §1
# [17] = biological target: T12, ETV3 (Homo sapiens, UniProt P41162-2 1-143); conditions: protein: recombinant; tags: N-terminal GST; dsDNA, one strand shown
# T12 sequence: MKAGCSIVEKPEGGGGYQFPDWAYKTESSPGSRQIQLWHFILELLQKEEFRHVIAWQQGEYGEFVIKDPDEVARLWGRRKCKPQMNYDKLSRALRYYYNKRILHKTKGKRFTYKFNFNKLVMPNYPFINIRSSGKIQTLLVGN
# Summary of the method: as §1
# [18] = biological target: ETV6 (Homo sapiens, UniProt P41212 1-452); conditions: protein: recombinant; tags: N-terminal GST; dsDNA, one strand shown
# ETV6, sequence (P41212 whole entry): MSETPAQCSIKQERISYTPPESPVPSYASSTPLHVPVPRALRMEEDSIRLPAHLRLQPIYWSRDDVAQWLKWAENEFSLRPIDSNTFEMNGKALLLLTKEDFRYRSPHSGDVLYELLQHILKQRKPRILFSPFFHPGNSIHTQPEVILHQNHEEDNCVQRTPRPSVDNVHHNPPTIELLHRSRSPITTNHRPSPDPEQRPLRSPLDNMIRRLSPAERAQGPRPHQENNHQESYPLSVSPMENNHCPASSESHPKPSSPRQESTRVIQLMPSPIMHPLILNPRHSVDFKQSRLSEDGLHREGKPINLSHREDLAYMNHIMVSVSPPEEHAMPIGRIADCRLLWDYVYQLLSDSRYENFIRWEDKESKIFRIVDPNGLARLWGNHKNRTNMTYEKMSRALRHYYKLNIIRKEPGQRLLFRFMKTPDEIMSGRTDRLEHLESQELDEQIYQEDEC
# Summary of the method: as §1
sequence,measurement,setting,value
TATCTA,binding signal,[1],"1.19 fold enrichment (6-mer frequency, TF over GST control)"
same,binding signal,[2],"1.14 fold enrichment (6-mer frequency, TF over GST control)"
same,binding signal,[3],"1.66 fold enrichment (6-mer frequency, TF over GST control)"
same,binding signal,[4],"1.19 fold enrichment (6-mer frequency, TF over GST control)"
same,binding signal,[5],"1.22 fold enrichment (6-mer frequency, TF over GST control)"
same,binding signal,[6],"1.2 fold enrichment (6-mer frequency, TF over GST control)"
same,binding signal,[7],"1.25 fold enrichment (6-mer frequency, TF over GST control)"
same,binding signal,[8],"1.34 fold enrichment (6-mer frequency, TF over GST control)"
same,binding signal,[9],"1.73 fold enrichment (6-mer frequency, TF over GST control)"
same,binding signal,[10],"1.14 fold enrichment (6-mer frequency, TF over GST control)"
same,binding signal,[11],"1.27 fold enrichment (6-mer frequency, TF over GST control)"
same,binding signal,[12],"1.18 fold enrichment (6-mer frequency, TF over GST control)"
same,binding signal,[13],"1.26 fold enrichment (6-mer frequency, TF over GST control)"
same,binding signal,[14],"1.23 fold enrichment (6-mer frequency, TF over GST control)"
same,binding signal,[15],"1.26 fold enrichment (6-mer frequency, TF over GST control)"
same,binding signal,[16],"1.18 fold enrichment (6-mer frequency, TF over GST control)"
same,binding signal,[17],"1.29 fold enrichment (6-mer frequency, TF over GST control)"
same,binding signal,[18],"1.28 fold enrichment (6-mer frequency, TF over GST control)"
